Experimental data taken from the supplement of paper PMC10849652.
The full data set covers some 7,900 targets. This sample favours those with a hit. About 0.6% of all pairs of compound and target were hits.

Key:
Experiment in all cases: log2 fold change, soluble protein after heating vs DMSO (PISA); higher = thermal stabilisation; K562 cells, 10 uM, 30 min; active = over 0.2 and 3.5 SD of the protein, either way, in both replicates (recomputed)
[1] = compound: CS(=O)(=O)c1ccc(-c2cnc(N)c(C(=O)Nc3ccccc3)n2)cc1
In short: (§1)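 K562 cells at 2×10^6 cells/mL were given 10 μM compound for 30 min. Aliquots then went through 3 min of heating across 48°C-58°C, were pooled, and were extracted in PBS with 0.5% NP-40 at 4°C, and the supernatant after 21,000xg for 90 min was quantified by TMTpro 16plex LC-MS/MS with channel sums equalised. Thermal stability relative to control samples, from duplicates, is given as log2 fold change.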

crizotinib = compound: C[C@@H](Oc1cc(-c2cnn(C3CCNCC3)c2)cnc1N)c1c(Cl)ccc(F)c1Cl [crizotinib]
In short: as §1

[2] = compound: C[C@@H]1COCCN1C2=NC(=NC(=C2)C3(CC3)S(=O)(=O)C)C4=C5C=CNC5=CC=C4
In short: as §1

[3] = compound: C[C@H](C1=CC=C(C=C1)C(=O)NC2=C3C=CNC3=NC=C2)N
In short: as §1

duvelisib = compound: C[C@H](Nc1ncnc2nc[nH]c12)c1cc2cccc(Cl)c2c(=O)n1-c1ccccc1 [duvelisib]
In short: as §1

gandotinib = compound: Cc1cc(Nc2cc(CN3CCOCC3)c3nc(C)c(Cc4ccc(Cl)cc4F)n3n2)n[nH]1 [gandotinib]
In short: as §1

tozasertib = compound: Cc1cc(Nc2cc(N3CCN(C)CC3)nc(Sc3ccc(NC(=O)C4CC4)cc3)n2)n[nH]1 [tozasertib]
In short: as §1

[4] = compound: Cc1cc(SCc2sc(-c3ccc(C(F)(F)F)cc3)nc2C)ccc1OCC(=O)O
In short: as §1

doramapimod = compound: Cc1ccc(-n2nc(C(C)(C)C)cc2NC(=O)Nc2ccc(OCCN3CCOCC3)c3ccccc23)cc1 [doramapimod]
In short: as §1

ispinesib = compound: Cc1ccc(C(=O)N(CCCN)[C@@H](c2nc3cc(Cl)ccc3c(=O)n2Cc2ccccc2)C(C)C)cc1 [ispinesib]
In short: as §1

bafetinib = compound: Cc1ccc(NC(=O)c2ccc(CN3CC[C@H](N(C)C)C3)c(C(F)(F)F)c2)cc1Nc1nccc(-c2cncnc2)n1 [bafetinib]
In short: as §1

[5] = compound: Cc1cccc(CC(=O)N2CCc3c2ccc(-c2cn(C)c4ncnc(N)c24)c3F)n1
In short: as §1

nilotinib = compound: Cc1cn(-c2cc(NC(=O)c3ccc(C)c(Nc4nccc(-c5cccnc5)n4)c3)cc(C(F)(F)F)c2)cn1 [nilotinib]
In short: as §1

[6] = compound: Cc1nc(Nc2n[nH]c3c2CN(C(=O)N[C@H](CN(C)C)c2ccccc2)C3(C)C)c2sccc2n1
In short: as §1

dasatinib = compound: Cc1nc(Nc2ncc(C(=O)Nc3c(C)cccc3Cl)s2)cc(N2CCN(CCO)CC2)n1 [dasatinib]
In short: as §1

[7] = compound: Cc1ncc(-c2ccnc(Nc3ccc(S(C)(=O)=O)cc3)n2)n1C(C)C
In short: as §1

[8] = compound: Cn1cc(-c2ccc3c(c2)CCN3C(=O)Cc2cccc(C(F)(F)F)c2)c2c(N)ncnc21
In short: as §1

[9] = compound: Cn1cc(-c2ccc3nnc(C(F)(F)c4ccc5ncccc5c4)n3n2)cn1
In short: as §1

tipifarnib = compound: Cn1cncc1[C@@](N)(c1ccc(Cl)cc1)c1ccc2c(c1)c(-c1cccc(Cl)c1)cc(=O)n2C [tipifarnib]
In short: as §1

mubritinib = compound: FC(F)(F)c1ccc(/C=C/c2nc(COc3ccc(CCCCn4ccnn4)cc3)co2)cc1 [mubritinib]
In short: as §1

Measured: log2 fold change

RPRD1B (UniProt Q9NQG5)
inactive: [1] -0.104 | crizotinib 0.072 | [2] 0.062 | [3] -0.042 | duvelisib 0.078 | gandotinib -0.227 | tozasertib 0.023 | [4] 0.062 | doramapimod -0.044 | ispinesib 0.039 | bafetinib -0.036 | [5] 0.04 | nilotinib -0.036 | [6] -0.072 | dasatinib -0.099 | [7] -0.024 | [8] -0.021 | [9] -0.035 | tipifarnib -0.039 | mubritinib 0.032

RALA (UniProt P11233)
Chain of UniProt P11233 (P11233 whole entry, looked up): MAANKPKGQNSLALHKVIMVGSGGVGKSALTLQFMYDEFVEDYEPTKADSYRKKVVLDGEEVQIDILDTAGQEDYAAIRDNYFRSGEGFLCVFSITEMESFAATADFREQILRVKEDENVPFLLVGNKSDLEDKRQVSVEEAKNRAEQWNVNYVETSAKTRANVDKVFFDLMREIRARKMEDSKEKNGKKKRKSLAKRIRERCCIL
inactive: [1] 0.026 | crizotinib 0.112 | [2] 0.088 | [3] -0.097 | duvelisib -0.046 | gandotinib -0.001 | tozasertib 0.016 | [4] -0.009 | doramapimod -0.009 | ispinesib 0.03 | bafetinib -0.026 | [5] 0.178 | nilotinib 0.064 | [6] -0.012 | dasatinib 0.027 | [7] -0.026 | [8] 0.014 | [9] 0.043 | tipifarnib -0.06 | mubritinib 0.015

REL (UniProt Q04864)
Chain of UniProt Q04864 (Q04864 whole entry, looked up): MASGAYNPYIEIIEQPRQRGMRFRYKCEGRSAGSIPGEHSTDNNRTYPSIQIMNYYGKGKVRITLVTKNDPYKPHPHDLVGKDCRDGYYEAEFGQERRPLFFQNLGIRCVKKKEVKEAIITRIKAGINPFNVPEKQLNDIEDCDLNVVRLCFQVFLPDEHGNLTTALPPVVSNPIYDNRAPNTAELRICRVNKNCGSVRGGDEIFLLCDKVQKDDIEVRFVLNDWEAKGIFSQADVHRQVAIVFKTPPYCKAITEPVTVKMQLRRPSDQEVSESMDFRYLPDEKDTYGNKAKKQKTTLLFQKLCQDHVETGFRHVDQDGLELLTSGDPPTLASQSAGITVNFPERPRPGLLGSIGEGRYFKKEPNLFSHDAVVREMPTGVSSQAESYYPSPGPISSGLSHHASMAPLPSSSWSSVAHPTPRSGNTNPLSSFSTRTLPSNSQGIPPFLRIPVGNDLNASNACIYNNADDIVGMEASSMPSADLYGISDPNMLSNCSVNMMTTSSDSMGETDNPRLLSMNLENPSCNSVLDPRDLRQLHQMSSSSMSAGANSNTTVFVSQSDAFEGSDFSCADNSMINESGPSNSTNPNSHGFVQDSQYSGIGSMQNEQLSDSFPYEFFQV
active: [6] -0.438
inactive: [1] 0.079 | crizotinib -0.04 | [2] 0.005 | [3] 0.02 | duvelisib -0.034 | gandotinib -0.321 | tozasertib 0.026 | [4] 0.028 | doramapimod -0.003 | ispinesib -0.088 | bafetinib -0.185 | [5] 0.03 | nilotinib -0.094 | dasatinib -0.115 | [7] -0.018 | [8] 0.013 | [9] 0.059 | tipifarnib -0.011 | mubritinib 0.034

SASH1 (UniProt O94885)
inactive: [1] 0.023 | crizotinib -0.122 | [2] -0.077 | [3] -0.024 | duvelisib 0.032 | gandotinib -0.028 | tozasertib 0.088 | [4] 0.198 | doramapimod -0.031 | ispinesib -0.116 | bafetinib -0.052 | [5] -0.006 | nilotinib -0.079 | [6] -0.071 | dasatinib -0.046 | [7] 0.034 | [8] 0.011 | [9] 0.073 | tipifarnib 0.025 | mubritinib 0.032

RNF187 (UniProt Q5TA31)
Chain of UniProt Q5TA31 (Q5TA31 whole entry, looked up): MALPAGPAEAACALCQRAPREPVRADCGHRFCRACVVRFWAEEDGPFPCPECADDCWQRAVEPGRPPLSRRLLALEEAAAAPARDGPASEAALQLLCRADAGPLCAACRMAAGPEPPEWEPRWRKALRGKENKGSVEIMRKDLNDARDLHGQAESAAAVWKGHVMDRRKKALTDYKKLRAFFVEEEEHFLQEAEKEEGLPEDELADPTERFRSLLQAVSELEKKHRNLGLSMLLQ
inactive: [1] -0.097 | crizotinib -0.018 | [2] -0.019 | [3] -0.027 | duvelisib 0.015 | gandotinib -0.111 | tozasertib -0.069 | [4] 0.038 | doramapimod 0.015 | ispinesib 0.191 | bafetinib 0.009 | [5] 0.088 | nilotinib 0.029 | [6] -0.041 | dasatinib 0.022 | [7] -0.001 | [8] -0.105 | [9] 0.006 | tipifarnib -0.07 | mubritinib 0.102

RPS12 (UniProt P25398)
inactive: [1] -0.041 | crizotinib 0.078 | [2] -0.098 | [3] 0.165 | duvelisib -0.061 | gandotinib 0.124 | tozasertib -0.003 | [4] -0.011 | doramapimod 0.012 | ispinesib 0.017 | bafetinib 0.112 | [5] 0.006 | nilotinib 0.002 | [6] 0.126 | dasatinib 0.08 | [7] -0.012 | [8] -0.013 | [9] -0.004 | tipifarnib 0.049 | mubritinib -0.08

RSL1D1 (UniProt O76021)
inactive: [1] -0.146 | crizotinib 0.037 | [2] -0.33 | [3] 0.456 | duvelisib -0.169 | gandotinib 0.146 | tozasertib 0.066 | [4] -0.037 | doramapimod 0.312 | ispinesib 0.251 | bafetinib 0.288 | [5] -0.027 | nilotinib 0.117 | [6] 0.109 | dasatinib 0.239 | [7] 0.264 | [8] -0.427 | [9] -0.18 | tipifarnib 0.15 | mubritinib -0.244

RHOA (UniProt P61586)
Chain of UniProt P61586 (P61586 whole entry, looked up): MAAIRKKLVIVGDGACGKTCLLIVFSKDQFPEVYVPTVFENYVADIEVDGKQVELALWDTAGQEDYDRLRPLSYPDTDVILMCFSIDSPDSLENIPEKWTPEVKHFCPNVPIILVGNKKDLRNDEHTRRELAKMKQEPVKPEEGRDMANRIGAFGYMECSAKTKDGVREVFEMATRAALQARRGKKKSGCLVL
inactive: [1] 0.028 | crizotinib 0.098 | [2] -0.317 | [3] -0.101 | duvelisib -0.066 | gandotinib 0.022 | tozasertib -0.024 | [4] -0.035 | doramapimod -0.082 | ispinesib 0.219 | bafetinib -0.149 | [5] -0.051 | nilotinib 0.154 | [6] 0.001 | dasatinib 0.001 | [7] 0.014 | [8] 0.04 | [9] 0.012 | tipifarnib 0 | mubritinib 0.029

SAMSN1 isoform 3 (UniProt Q9NSI8)
inactive: [1] 0.024 | crizotinib -0.082 | [2] 0.043 | [3] -0.027 | duvelisib 0.006 | gandotinib -0.077 | tozasertib -0.013 | [4] 0.019 | doramapimod -0.052 | ispinesib -0.069 | bafetinib -0.049 | [5] 0.04 | nilotinib -0.036 | [6] -0.169 | dasatinib -0.09 | [7] 0.02 | [8] 0.029 | [9] 0.037 | tipifarnib -0.015 | mubritinib 0.048

RNPEP (UniProt Q9H4A4)
Chain of UniProt Q9H4A4 (Q9H4A4 whole entry, looked up): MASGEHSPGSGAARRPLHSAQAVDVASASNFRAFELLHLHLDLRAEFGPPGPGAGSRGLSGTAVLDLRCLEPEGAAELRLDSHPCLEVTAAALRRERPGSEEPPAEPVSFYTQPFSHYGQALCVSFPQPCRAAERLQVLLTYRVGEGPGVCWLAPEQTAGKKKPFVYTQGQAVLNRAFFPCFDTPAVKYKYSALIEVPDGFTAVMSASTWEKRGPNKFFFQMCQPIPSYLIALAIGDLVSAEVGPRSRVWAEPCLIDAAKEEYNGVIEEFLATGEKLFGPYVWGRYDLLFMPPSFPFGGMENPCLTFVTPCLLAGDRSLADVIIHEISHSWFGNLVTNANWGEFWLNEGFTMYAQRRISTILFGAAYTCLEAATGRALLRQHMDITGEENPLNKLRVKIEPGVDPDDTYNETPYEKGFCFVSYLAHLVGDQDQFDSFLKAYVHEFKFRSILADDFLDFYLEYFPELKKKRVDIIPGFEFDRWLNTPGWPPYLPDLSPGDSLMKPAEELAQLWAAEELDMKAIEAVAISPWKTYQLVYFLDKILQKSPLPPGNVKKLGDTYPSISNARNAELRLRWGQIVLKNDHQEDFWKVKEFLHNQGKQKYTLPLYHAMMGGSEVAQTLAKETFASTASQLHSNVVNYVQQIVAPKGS
inactive: [1] 0.037 | crizotinib -0.081 | [2] 0.081 | [3] -0.034 | duvelisib 0.039 | gandotinib -0.053 | tozasertib 0.018 | [4] 0.083 | doramapimod -0.031 | ispinesib -0.086 | bafetinib 0.003 | [5] 0.035 | nilotinib -0.004 | [6] -0.041 | dasatinib -0.134 | [7] 0.025 | [8] 0.012 | [9] 0.043 | tipifarnib -0.116 | mubritinib 0.051

SERPINA7 (UniProt P05543)
inactive: [1] -0.16 | crizotinib 0.133 | [2] -0.095 | [3] 0.257 | duvelisib -0.201 | gandotinib -0.02 | tozasertib -0.046 | [4] -0.158 | doramapimod 0.217 | ispinesib 0.068 | bafetinib -0.191 | [5] -0.152 | nilotinib 0.05 | [6] 0.115 | dasatinib 0.098 | [7] 0.392 | [8] 0.238 | [9] 0.001 | tipifarnib 0.104 | mubritinib -0.247

RPS15 (UniProt P62841)
active: [3] 0.45
inactive: [1] 0.032 | crizotinib 0 | [2] -0.174 | duvelisib -0.078 | gandotinib 0.137 | tozasertib -0.071 | [4] -0.045 | doramapimod 0.032 | ispinesib -0.003 | bafetinib 0.087 | [5] -0.09 | nilotinib 0.033 | [6] 0.221 | dasatinib 0.133 | [7] -0.106 | [8] -0.194 | [9] -0.027 | tipifarnib 0.082 | mubritinib -0.044

SCAF8 isoform 2 (UniProt Q9UPN6)
Chain of UniProt Q9UPN6 (Q9UPN6 whole entry, looked up): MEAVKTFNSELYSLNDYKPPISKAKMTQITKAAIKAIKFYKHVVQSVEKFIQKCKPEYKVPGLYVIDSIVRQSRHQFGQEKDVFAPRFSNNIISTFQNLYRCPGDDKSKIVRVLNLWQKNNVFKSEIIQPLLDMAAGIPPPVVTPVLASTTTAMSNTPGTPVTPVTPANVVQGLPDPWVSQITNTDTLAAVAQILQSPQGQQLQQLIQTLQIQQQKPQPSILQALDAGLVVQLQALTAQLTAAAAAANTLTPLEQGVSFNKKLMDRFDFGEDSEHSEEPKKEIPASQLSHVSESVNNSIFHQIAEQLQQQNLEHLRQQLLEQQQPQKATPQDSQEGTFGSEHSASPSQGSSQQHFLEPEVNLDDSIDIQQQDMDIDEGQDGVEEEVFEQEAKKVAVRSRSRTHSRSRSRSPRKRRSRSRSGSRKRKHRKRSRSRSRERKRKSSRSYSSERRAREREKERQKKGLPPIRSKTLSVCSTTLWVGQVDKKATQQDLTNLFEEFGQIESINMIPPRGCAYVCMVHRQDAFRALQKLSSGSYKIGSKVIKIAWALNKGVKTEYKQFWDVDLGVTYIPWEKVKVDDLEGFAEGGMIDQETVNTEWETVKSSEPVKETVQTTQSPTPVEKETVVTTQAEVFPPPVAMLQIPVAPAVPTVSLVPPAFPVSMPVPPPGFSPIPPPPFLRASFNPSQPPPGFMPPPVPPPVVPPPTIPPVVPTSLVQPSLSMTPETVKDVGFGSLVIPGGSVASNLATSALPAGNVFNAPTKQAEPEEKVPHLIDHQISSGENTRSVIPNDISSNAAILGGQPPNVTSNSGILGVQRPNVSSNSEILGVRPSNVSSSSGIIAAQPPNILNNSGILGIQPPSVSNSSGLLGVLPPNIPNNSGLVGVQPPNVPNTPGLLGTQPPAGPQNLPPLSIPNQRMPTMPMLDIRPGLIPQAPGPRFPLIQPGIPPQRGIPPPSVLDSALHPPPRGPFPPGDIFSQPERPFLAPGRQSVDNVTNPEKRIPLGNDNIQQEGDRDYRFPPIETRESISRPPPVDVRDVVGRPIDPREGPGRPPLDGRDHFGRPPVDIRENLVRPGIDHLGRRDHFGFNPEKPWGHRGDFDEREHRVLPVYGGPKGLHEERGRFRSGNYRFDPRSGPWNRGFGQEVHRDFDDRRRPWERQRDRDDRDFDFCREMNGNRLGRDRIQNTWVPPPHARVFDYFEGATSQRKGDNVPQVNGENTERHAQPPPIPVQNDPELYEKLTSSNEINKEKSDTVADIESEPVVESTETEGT
inactive: [1] 0.085 | crizotinib -0.011 | [2] 0.1 | [3] -0.018 | duvelisib 0.053 | gandotinib -0.098 | tozasertib -0.039 | [4] 0.065 | doramapimod 0.003 | ispinesib -0.181 | bafetinib -0.024 | [5] 0.019 | nilotinib -0.032 | [6] -0.208 | dasatinib -0.212 | [7] 0.069 | [8] 0.064 | [9] 0.008 | tipifarnib -0.027 | mubritinib 0.023

RNF220 (UniProt Q5VTB9)
active: [9] 0.239
inactive: [1] -0.001 | crizotinib 0.096 | [2] -0.003 | [3] -0.042 | duvelisib 0.055 | gandotinib -0.012 | tozasertib 0.043 | [4] -0.011 | doramapimod -0.057 | ispinesib 0.073 | bafetinib -0.064 | [5] 0.008 | nilotinib 0.009 | [6] -0.058 | dasatinib 0.01 | [7] 0.037 | [8] -0.034 | tipifarnib -0.003 | mubritinib 0.002

RPS6KA1 isoform 2 (UniProt Q15418)
Chain of UniProt Q15418 (Q15418 whole entry, looked up): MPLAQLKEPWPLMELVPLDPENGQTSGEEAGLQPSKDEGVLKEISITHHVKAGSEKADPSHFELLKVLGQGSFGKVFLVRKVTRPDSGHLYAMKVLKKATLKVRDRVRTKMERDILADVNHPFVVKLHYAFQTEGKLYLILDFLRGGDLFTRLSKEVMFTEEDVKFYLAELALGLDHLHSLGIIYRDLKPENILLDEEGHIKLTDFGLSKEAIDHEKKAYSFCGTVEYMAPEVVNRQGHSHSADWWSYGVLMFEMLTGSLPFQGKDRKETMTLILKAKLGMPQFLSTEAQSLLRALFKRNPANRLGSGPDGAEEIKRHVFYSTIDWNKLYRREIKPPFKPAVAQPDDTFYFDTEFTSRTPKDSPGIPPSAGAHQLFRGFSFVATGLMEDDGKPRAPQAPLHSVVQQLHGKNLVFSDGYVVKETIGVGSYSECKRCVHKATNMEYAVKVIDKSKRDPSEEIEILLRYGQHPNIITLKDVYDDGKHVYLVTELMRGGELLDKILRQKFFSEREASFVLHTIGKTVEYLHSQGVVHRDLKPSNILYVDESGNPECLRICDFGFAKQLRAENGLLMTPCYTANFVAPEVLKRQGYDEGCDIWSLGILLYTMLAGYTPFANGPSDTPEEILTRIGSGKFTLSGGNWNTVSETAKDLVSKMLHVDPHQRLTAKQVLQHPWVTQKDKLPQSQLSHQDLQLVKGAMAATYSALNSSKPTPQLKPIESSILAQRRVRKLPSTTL
active: [6] -0.569
inactive: [1] 0 | crizotinib -0.259 | [2] 0.138 | [3] -0.066 | duvelisib 0.03 | gandotinib -0.199 | tozasertib 0.002 | [4] 0.066 | doramapimod -0.026 | ispinesib 0.021 | bafetinib -0.051 | [5] 0.081 | nilotinib -0.002 | dasatinib -0.281 | [7] -0.044 | [8] -0.019 | [9] 0 | tipifarnib -0.056 | mubritinib 0.041

SENP6 (UniProt Q9GZR1)
Chain of UniProt Q9GZR1 (Q9GZR1 whole entry, looked up): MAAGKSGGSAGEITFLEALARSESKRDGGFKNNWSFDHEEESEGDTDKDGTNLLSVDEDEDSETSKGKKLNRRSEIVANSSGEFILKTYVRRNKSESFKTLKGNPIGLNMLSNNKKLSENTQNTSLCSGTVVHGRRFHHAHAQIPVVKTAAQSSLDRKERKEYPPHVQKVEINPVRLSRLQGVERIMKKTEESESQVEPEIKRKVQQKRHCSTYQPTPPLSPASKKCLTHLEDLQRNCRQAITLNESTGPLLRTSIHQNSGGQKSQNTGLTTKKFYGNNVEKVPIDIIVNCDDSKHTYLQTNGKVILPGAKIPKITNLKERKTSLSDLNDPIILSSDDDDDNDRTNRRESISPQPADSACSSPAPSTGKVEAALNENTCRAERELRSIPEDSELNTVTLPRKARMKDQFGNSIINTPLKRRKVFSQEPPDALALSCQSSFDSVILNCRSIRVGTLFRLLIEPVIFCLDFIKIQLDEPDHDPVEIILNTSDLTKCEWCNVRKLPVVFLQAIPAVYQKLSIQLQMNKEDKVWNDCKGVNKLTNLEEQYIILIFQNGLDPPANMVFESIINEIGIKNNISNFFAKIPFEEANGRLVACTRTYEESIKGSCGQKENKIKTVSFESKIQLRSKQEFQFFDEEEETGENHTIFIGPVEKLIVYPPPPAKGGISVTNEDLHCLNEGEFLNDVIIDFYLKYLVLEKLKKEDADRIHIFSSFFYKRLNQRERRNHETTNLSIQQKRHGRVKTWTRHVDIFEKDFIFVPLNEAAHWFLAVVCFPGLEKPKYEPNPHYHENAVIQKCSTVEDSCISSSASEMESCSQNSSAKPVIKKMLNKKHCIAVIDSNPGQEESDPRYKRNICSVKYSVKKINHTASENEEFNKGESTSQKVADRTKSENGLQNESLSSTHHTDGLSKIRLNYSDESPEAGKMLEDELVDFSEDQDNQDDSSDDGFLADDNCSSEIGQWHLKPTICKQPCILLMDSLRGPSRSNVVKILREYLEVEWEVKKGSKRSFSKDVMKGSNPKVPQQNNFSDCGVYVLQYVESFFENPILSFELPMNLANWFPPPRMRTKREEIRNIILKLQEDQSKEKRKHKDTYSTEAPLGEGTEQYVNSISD
inactive: [1] -0.016 | crizotinib -0.015 | [2] -0.134 | [3] -0.002 | duvelisib 0.024 | gandotinib -0.056 | tozasertib 0.02 | [4] -0.046 | doramapimod 0.006 | ispinesib -0.046 | bafetinib 0.015 | [5] -0.015 | nilotinib 0.007 | [6] -0.038 | dasatinib -0.028 | [7] 0.063 | [8] 0.046 | [9] -0.013 | tipifarnib 0.025 | mubritinib 0.053
